High-throughput results: PubChem BioAssay, National Center for Advancing Translational Sciences (NCATS)
RORgamma inh: inhibitors of mouse ROR gamma transcriptional activity. P51450. Drosophila S2 Gal4-RORgamma UAS-luciferase reporter, 20 h. Potency, µM (titrated, usually from 53.6 µM), inactives show top-dose activity change, negative = inhibition, hits mostly inhibitors. 5.4% of 310,000 active. AID 2551; further: potency means the concentration at half of the fitted maximal effect; nearly all actives have a fitted effect of over 60% in size
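Luciferase reporter read in Schneider cells carrying Gal4-RORγ (mouse) and UAS-Photinus luciferase; cells given compound 1 h before 700 uM copper sulfate induction, then incubated 20 h at ambient temperature.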
ELG1 repair inh: inhibitors of ELG1-dependent DNA repair in HEK293T cells. Potency, µM (top dose mostly 46.1 µM), inactives show at the top dose activity change, negative = inhibition, actives largely listed as inhibitors. AID 504467. HEK293T ELG1-luciferase reporter, luminescence, 16 h; DNA damage induced by 5-fluorouridine. 2.3% of 330,000 active; further: potency means the concentration at half of the fitted maximal effect; nearly all actives have a fitted effect of over 55% in size
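Cells (2,000 per well) received 5-fluorouridine plus test compound or DMSO and were incubated 16 hr at 37 °C, 5% CO2. Luciferase activity was read by luminescence 30 min after ONE-Glo addition; signal suppression marked inhibition of damage-induced ELG1 function.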
VP16 counter: inhibits Gal4-VP16 luciferase reporter, ROR gamma counter-screen | Drosophila S2 Gal4-VP16 UAS-luciferase, luminescence, 20 h | 3.5% of 310,000 active | Potency, µM (highest dose often 53.6 µM), for the others: at the highest dose activity, negative = inhibition, hits mostly inhibitors | AID 2546;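 further: Gal4-VP16 expression switched on by copper sulfate through the metallothionein promoter; potency means the concentration at half of the fitted maximal effect; nearly all actives have a fitted effect of over 50% in size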
TSHR antag: antagonists of human thyroid stimulating hormone receptor. P16473. TSHR-expressing cells, TSH-stimulated cAMP HTRF, 2 h; stronger effect = lower value. activity change, negative = inhibition, % at 11.5 µM. 0.2% of 330,000 active;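 active means activity change below a set negative limit, meaning inhibition stronger than a set level, cut at about -70% in these data; inconclusive means activity change between two set negative limits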
Target sequence (P16473 whole entry, looked up): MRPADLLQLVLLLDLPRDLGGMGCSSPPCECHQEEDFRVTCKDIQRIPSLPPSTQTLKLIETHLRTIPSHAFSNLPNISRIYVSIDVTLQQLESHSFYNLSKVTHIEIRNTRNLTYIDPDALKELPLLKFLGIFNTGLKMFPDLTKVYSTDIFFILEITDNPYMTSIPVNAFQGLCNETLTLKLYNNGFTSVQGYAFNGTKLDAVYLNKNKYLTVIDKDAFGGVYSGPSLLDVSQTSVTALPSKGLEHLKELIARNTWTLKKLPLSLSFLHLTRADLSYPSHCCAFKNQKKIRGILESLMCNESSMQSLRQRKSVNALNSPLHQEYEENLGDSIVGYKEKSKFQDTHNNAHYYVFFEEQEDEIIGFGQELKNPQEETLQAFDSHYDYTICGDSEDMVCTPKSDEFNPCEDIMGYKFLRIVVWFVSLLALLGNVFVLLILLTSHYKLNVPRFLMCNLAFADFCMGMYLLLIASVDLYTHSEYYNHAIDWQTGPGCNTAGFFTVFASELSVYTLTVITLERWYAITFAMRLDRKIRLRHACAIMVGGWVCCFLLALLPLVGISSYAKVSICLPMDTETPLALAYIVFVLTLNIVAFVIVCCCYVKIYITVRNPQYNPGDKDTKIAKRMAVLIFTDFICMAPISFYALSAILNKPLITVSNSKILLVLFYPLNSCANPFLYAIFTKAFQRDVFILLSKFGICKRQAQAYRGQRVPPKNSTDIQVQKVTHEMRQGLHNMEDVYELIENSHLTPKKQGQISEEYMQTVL
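Freshly harvested TSHR cells receive pin-tooled compound, then EC80 TSH at 4nM final. After 2 hours at 37 deg C, antibody in lysis buffer and cAMP-d2 are added; 30 minutes at ambient temperature precede the HTRF read.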
B2AR arrestin: recruits beta-arrestin to the human beta2-adrenergic receptor; 0.02% of 330,000 active; Potency, µM (series often up to 46.1 µM), for inactives: top-dose activation, hits mostly activators; beta-arrestin recruitment to beta2AR, cell-based reporter; P07550;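 further: potency means the concentration at half of the fitted maximal effect; 0% = DMSO controls and full agonism = EC100 isoproterenol or metaproterenol; nearly all actives have a fitted effect of over 65% in size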
* marks the source's active call; other numbers are inactive results; ? = inconclusive; / = no result shown; [ ] = dose if it differs, or a comment. Rows were chosen to be rich in hits. Some 7.5% of all compounds tested hit in one or more screens of this group. Unless noted, the call rests on the fitted dose curve; in most records, active means well fitted curve in the direction sought with a large enough effect; inconclusive means small, poorly fitted or top-dose-only effect, or another doubt; inactive means no such curve, though single readings can be large; an effect the other way counts as inactive or inconclusive. Unless noted, on the % scale 0 is the no-effect control and ±100 the full control effect.

SMILES	RORgamma inh	ELG1 repair inh	VP16 counter	TSHR antag	B2AR arrestin
C/C(CCc1ccccc1)=N\NC(=S)NCCc1ccccc1	5µM*	-1%	6.3µM*	-1	?
COc1ccc(-n2nc(C(=O)NCC(=O)Nc3cccc(Cl)c3)c3ccccc3c2=O)cc1OC	?	?	11µM*	112	0%
Cc1ccnc(NC(c2cccnc2)c2ccc3cccnc3c2O)c1 (stereo not given)	3.2µM*	?	?	-7	-1%
CN(Cc1nccn1C)C(=O)c1ccc(OC2CCN(CCc3ccccc3)CC2)cc1	-14%	1%	-14%	-6	0%
CCOc1ccc(C(=O)C(CN2CCOCC2)c2ccccc2)cc1 (stereo not given)	?	?	?	-3	-1%
CN(CC(=O)Nc1cccc(S(=O)(=O)N2CCCC2)c1)CC(=O)Nc1ccc(Cl)c(C(F)(F)F)c1	/	15µM*	/	-31	-1%
Cc1nc2ccccc2c2oc(C(=O)NCC3COc4ccccc4O3)cc12 (stereo not given)	?	15µM*	?	-28	0%
Cc1noc(C)c1CN1C(=O)NC(Cc2ccccc2)(Cc2ccccc2)C1=O	11µM*	7%	-1%	7	0%
COCCNc1nc(-c2ccccc2CN(C)C)nc2ccccc12	-32%	/	-8%	/	/
Cc1ccc(-c2nn3c(C)nnc3c3ccccc23)cc1S(=O)(=O)N1CCN(CCO)CC1	-40%	?	1%	7	0%
CCOc1ccc(S(=O)(=O)NN=C2CCN(C(C)=O)CC2)cc1	-4%	10%	1%	2	0%
O=[N+]([O-])c1cc([N+](=O)[O-])c2cccnc2c1Oc1ccccc1O	18µM*	-20%	?	-13	-1%
COc1ccc(C)cc1N(C(=O)c1ccc(C#N)cc1)C1=NC(C)(C)CS1	-3%	0%	-23%	-8	0%
CCc1ccc(S(=O)(=O)/N=C2\C=C(Nc3cccc(C(=O)O)c3)C(=O)c3ccccc32)cc1	11µM*	?	?	/	0%
CCOc1ccc(NC(=S)N2CCCC2)cc1	-16%	25%	-6%	7	0%
O=C(N/N=C1/C[C@@H](O)[C@@H](O)[C@@H]2[C@H]3C(=O)N(c4ccc(F)cc4F)C(=O)[C@@H]3CC[C@@H]12)OCc1ccccc1	0%[10 µM]	/	-5%[10 µM]	/	/
C(=N\Nc1nc2ccccc2s1)/c1ccco1	11µM*	?	?	-3	0%
COc1cccc(CN(C)C(=O)c2cc(COc3ccc4ncccc4c3)on2)c1	?	?	6.3µM*	-29	0%
O=C(O)c1ccc(-c2c3nc(c(-c4ccc(C(=O)O)cc4)c4ccc([n-]4)c(-c4ccc(C(=O)O)cc4)c4nc(c(-c5ccc(C(=O)O)cc5)c5ccc2[n-]5)C=C4)C=C3)cc1.[Mn+3]	-17%	/	4%	/	/
O=C(COc1c(Br)cc(Br)c2cccnc12)N1CCc2ccccc2C1	5.6µM*	-3%	7.9µM*	-7	0%
O=C(Nc1ccc2c(c1)OCO2)c1cccc2c1C(=O)N(Cc1cccnc1)C2	?	?	-13%	-6	0%
COc1ccc(CNc2nc(-c3c(C)noc3C)nc3ccccc23)c(OC)c1	12%	/	8%	/	/
CC(=O)c1sc2nc(CSc3nnnn3-c3ccccc3)[nH]c(=O)c2c1C	?	-9%	-13%	-12	0%
CCOc1ccc(/C=N/NC(=O)c2cc3c(OC)cc(OC)c(OC)c3[nH]2)cc1	-34%	8.2µM*	-6%	-5	-1%
O=c1cc(O)nc(-c2ccc(Cl)cc2)s1	-20%	6%	6%	1	0%
SMILES	RORgamma inh	ELG1 repair inh	VP16 counter	TSHR antag	B2AR arrestin
N/C(Cc1ccc([N+](=O)[O-])cc1)=N\OC(=O)CC1CCCCC1	13µM*	2%	13µM*	-18	5%
N#CCCn1c(=O)c(CCc2ccccc2)nc2cnc(Nc3ccccc3)nc21	-3%	/	4%	/	/
COc1ccc(CC(=O)Nc2ccncc2Cl)cc1	3%	0%	3%	-1	0%
CCOC(=O)c1c(-c2ccccc2)csc1NC(=S)N(CC)CC	?	?	?	-4	0%
CN(C)/C=C/C(=O)c1ccc2noc(-c3ccccc3)c2c1	20%	23µM*	-4%	1	0%
COC(=O)c1ccc(C(NC(=O)OCc2ccccc2)/C(F)=C/[C@@H](C)C(=O)NCCc2c[nH]c3ccc(OC)cc23)cc1 (stereo not given in full)	?	/	-4%	/	/
COCc1nc2ccccc2n1Cc1ccc(Br)cc1	10µM*	?	?	1	0%
CC1CC2OC(=O)C3(C)CCCC(C)(C23)C1(O)CCc1ccoc1 (stereo not given)	3%	15µM*	-5%	2	-1%
C/C(CCN1CCCCc2nc(C)c(C)cc21)=N\O[C@@H](C)c1cc(-c2c(C)cc(C)cc2C)no1	-28%[10 µM]	/	6%[10 µM]	/	/
Cc1ccc2c(c1)nnn2C1CCN(C(=O)C23CC4CC(CC(C4)C2)C3)CC1	15%	23µM*	5%	-16	0%
COCc1c(C#N)c(NCc2cc(OC)c(OC)c(OC)c2)nc(C)c1[N+](=O)[O-]	?	16µM*	?	-15	0%
COc1ccc(/C=C/C(=O)c2ccccc2O)cc1	?	?	-11%[10 µM]	13	-1%
O=C(NC(=S)NCc1ccc2c(c1)OCO2)c1ccccc1	20µM*	8%	18µM*	14	0%
CCOC(=O)c1cnc2ccc(OCC)cc2c1NCc1ccccc1	2.8µM*	?	5µM*	-12	-1%
CC(=O)c1ccc(S(=O)(=O)N2CCN(C(=O)CCC3CCCC3)CC2)cc1	/	-2%	/	-10	0%
CC(=O)c1ccc(NC(=O)CCc2nnc3ccc(N4CCC5(CC4)OCCO5)nn23)cc1	25%	?	?	-1	0%
COc1cccc(/C=C2\SC(=S)N(CCCC(=O)N(CCO)c3ccccc3)C2=O)c1	7.1µM*	?	2.5µM*	-25	0%
COc1ccc(NS(=O)(=O)c2ccc(N/N=C(\C)c3ccncc3)c([N+](=O)[O-])c2)cc1	-3%	18µM*	-1%	?	5%
C(=N\Nc1ncnc2sc3c(c12)CCC3)/c1cccs1	2.5µM*	?	5µM*	11	0%
COc1cc(N[C@@H](C)CCCN)c2ncccc2c1	-5%[2.98 µM]	/	0%[17 µM]	/	/
Cc1nn(Cc2ccc(Cl)cc2)c(C)c1NC(=O)c1noc2c1CCCCC2	37%	23µM*	-2%	-16	-1%
COc1cccc(C2=CC(c3cccc(OC)c3OC)n3nnnc3N2)c1 (stereo not given)	3.2µM*	-2%	-19%	6	0%
COc1ccc(CNC(=O)C(c2ccco2)N(Cc2ccccc2)C(=O)Cc2cccs2)cc1 (stereo not given)	?	18µM*	-1%	31	0%
COC(=O)N/N=C/c1cn(Cc2c(Cl)cccc2Cl)c2ccccc12	-16%	-25%	-7%	22	3%
